# Measurements reported in PubChem BioAssay (EPA / NIEHS).
# “And” between values parts separate entries of the source, which are not always exact repeats. Equal entries are not always repeated. Inconclusive results are not listed. The source made the active and inactive calls. The calls were made as follows, unless noted: active = hit-call score of the fitted dose curve at least 0.9, where 1 is the maximum; inconclusive = response in the unintended direction; inactive = score below 0.9.
# Key:
# [1] = target: Retinoic acid receptor RXR-alpha (Homo sapiens) (UniProt P19793); test: OT_NURR1_NURR1RXRa_1440: Odyssey Thera (OT) 24-hour HEK293T Protein Complementation Assay for Nurr1/retinoid X receptor (RXR) (AID 2283386)
# Chain of Retinoic acid receptor RXR-alpha (Homo sapiens) (P19793 whole entry, looked up, the tested form may be a part): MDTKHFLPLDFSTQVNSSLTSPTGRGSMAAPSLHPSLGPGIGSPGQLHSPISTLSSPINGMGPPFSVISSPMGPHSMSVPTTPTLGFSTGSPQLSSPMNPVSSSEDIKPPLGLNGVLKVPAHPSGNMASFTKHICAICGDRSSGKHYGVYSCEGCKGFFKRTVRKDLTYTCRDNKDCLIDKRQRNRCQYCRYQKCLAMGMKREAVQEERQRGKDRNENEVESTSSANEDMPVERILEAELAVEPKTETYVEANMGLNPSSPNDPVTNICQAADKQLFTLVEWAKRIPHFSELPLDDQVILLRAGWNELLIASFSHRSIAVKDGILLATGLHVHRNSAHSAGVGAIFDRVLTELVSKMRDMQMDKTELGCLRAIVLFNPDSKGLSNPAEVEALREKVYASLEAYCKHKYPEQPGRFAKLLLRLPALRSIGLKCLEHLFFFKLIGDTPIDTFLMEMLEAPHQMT
# Summary of the method: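 Steps: fragment-tagged Nurr1 and RXRα expressed in HEK293T; compounds added; after 24 h, complemented reporter quantified by fluorescence intensity; signal increase over DMSO fitted as the single endpoint.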
# [2] = target: Peroxisome proliferator-activated receptor gamma (Homo sapiens) (UniProt P37231); test: OT_PPARg_PPARgSRC1_1440: Odyssey Thera (OT) 24-hour Protein-Complementation Assay for Peroxisome Proliferator-activated Receptor Gamma/ SRC-1 Co-activator (AID 2283388);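 also: nuclear to cytoplasmic ratio of reconstituted Venus YFP fluorescence in fixed imaged cells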
# Chain of Peroxisome proliferator-activated receptor gamma (Homo sapiens) (P37231 whole entry, looked up, the tested form may be a part): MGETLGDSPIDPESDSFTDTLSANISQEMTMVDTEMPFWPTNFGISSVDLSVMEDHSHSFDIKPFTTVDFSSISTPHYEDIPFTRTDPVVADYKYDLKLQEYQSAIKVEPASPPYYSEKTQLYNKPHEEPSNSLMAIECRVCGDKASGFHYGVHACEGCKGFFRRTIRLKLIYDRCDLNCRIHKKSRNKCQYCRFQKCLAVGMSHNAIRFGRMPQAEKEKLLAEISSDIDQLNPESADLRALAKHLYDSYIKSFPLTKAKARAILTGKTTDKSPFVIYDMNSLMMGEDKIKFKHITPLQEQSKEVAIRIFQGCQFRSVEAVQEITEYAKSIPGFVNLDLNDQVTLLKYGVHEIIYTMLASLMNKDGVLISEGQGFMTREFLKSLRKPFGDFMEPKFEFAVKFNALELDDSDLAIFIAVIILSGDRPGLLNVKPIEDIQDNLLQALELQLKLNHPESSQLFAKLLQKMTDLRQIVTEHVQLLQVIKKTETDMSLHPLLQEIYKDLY
# Summary of the method: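 Readout: nuclear-to-cytoplasmic 488 nm fluorescence ratio, ≥350 cells per image, 8 images per well, after 24 h compound exposure of HEK293T expressing PPARg/SRC-1 split-YFP fusions. Activity fitted in positive direction against DMSO.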
# [3] = target: Peroxisome proliferator-activated receptor gamma (Homo sapiens) (UniProt P37231); test: OT_PPARg_PPARgSRC1_0480: Odyssey Thera (OT) 8-hour Protein-Complementation Assay for Peroxisome Proliferator-activated Receptor Gamma / SRC-1 Co-activator (AID 2283387);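 also: nuclear to cytoplasmic split Venus YFP fluorescence ratio reporting PPARg SRC-1 interaction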
# Summary of the method: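 Protein-fragment complementation in HEK293T: Venus YFP halves (residues 1-158, 159-239, mutated to IFP1/IFP2) fused to PPARg/SRC-1. 8 h exposure; N/C ratio at 488 nm; DMSO negative control.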
# [4] = CEETOX_H295R_OHPREG: CeeTox H295R High-throughput Steroidogenesis Assay for OH-Pregnenolone (OHPREG) (AID 2283434; active = hit-call score of the fitted dose curve at least 0.9, where 1 is the maximum; inactive = score below 0.9); settings: actives raise or lower the signal
# Summary of the method: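 Readout: HPLC-MS/MS of 17alpha-hydroxypregnenolone in medium after 48 h chemical exposure of H295R cells pretreated with forskolin. Values fitted bidirectionally relative to DMSO; chemicals reducing viability to 20–70% were retested after 10-fold dilution.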
# [5] = CEETOX_H295R_OHPROG: CeeTox H295R High-throughput Steroidogenesis Assay for OH-Progesterone (OHPROG) (AID 2283435; active = hit-call score of the fitted dose curve at least 0.9, where 1 is the maximum; inactive = score below 0.9;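 as to AC50: human adrenal H295R cells primed 48 h with 10 µM forskolin; 17alpha-hydroxyprogesterone secreted into medium measured by HPLC-MS/MS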); settings: actives raise or lower the signal
# Summary of the method: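 Steps: seed H295R cells and adhere overnight; stimulate with 10 uM forskolin for 48 h; replace with chemical-containing medium (0.1% DMSO) for 48 h; extract medium with MTBE; quantify 17alpha-hydroxyprogesterone by reverse-phase C18 HPLC-MS/MS against a 7-point curve.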
# [6] = CEETOX_H295R_ANDR: CeeTox H295R High-throughput Steroidogenesis Assay for Androstenedione (ANDR) (AID 2283436; active = hit-call score of the fitted dose curve at least 0.9, where 1 is the maximum; inactive = score below 0.9;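 also: human H295R adrenal cells exposed for 48 h with androstenedione measured in medium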); settings: actives raise or lower the signal
# Summary of the method: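 Steroidogenesis in H295R adrenal cells after 48 h dosing; androstenedione quantified by LC-MS/MS, with DMSO as negative control and baseline for bidirectional curve fitting.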
# [7] = CEETOX_H295R_CORTISOL: CeeTox H295R High-throughput Steroidogenesis Assay for Cortisol (AID 2283438; active = hit-call score of the fitted dose curve at least 0.9, where 1 is the maximum; inactive = score below 0.9); settings: actives raise or lower the signal
# Summary of the method: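 Cortisol synthesis by H295R cells is measured 48 h after chemical dosing, following a 48 h stimulation with 10 uM forskolin. Hormone is extracted and quantified by HPLC-MS/MS, and activity is fitted bidirectionally against the DMSO control.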
# [8] = CEETOX_H295R_DOC: CeeTox H295R High-throughput Steroidogenesis Assay for DOC (AID 2283439; active = hit-call score of the fitted dose curve at least 0.9, where 1 is the maximum; inactive = score below 0.9); settings: actives raise or lower the signal
# Summary of the method: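 Steps: seed H295R, adhere overnight; 10 uM forskolin 48 h; replace with chemical medium (0.1% DMSO) 48 h; collect medium, MTBE extraction, HPLC-MS/MS for DOC. Viability then checked by MTT; cytotoxic chemicals diluted until viability ≥70%.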
# [9] = CEETOX_H295R_ESTRADIOL: CeeTox H295R High-throughput Steroidogenesis Assay for Estradiol (AID 2283440; active = hit-call score of the fitted dose curve at least 0.9, where 1 is the maximum; inactive = score below 0.9;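 also: estradiol secreted into medium quantified by LC-MS/MS after dansyl derivatisation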); settings: actives raise or lower the signal
# Summary of the method: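 H295R, 48 h forskolin (10 uM) prestim → 48 h compound, 0.1% DMSO final. Estradiol in medium: MTBE extraction, dansyl chloride derivatization, LC-MS/MS. Fit bidirectional vs DMSO baseline; MTT viability in same wells.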
# [10] = CEETOX_H295R_ESTRONE: CeeTox H295R High-throughput Steroidogenesis Assay for Estrone (AID 2283441; active = hit-call score of the fitted dose curve at least 0.9, where 1 is the maximum; inactive = score below 0.9); settings: actives raise or lower the signal
# Summary of the method: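 Estrone secreted into medium quantified by LC-MS/MS after dansyl chloride derivatization, following 48 h chemical exposure (0.1% DMSO final) of forskolin-prestimulated (10 uM, 48 h) H295R cells; gain or loss fitted against DMSO; MTT viability in same wells.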
structure (smiles),measurement,setting,value
CCCCCCCCCCCCCCOS(=O)(=O)O,outcome,[1],inactive
same,outcome,[2],inactive
CC(=O)S[C@H](C(=O)N[C@H]1Cc2ccccc2[C@H]2CCC[C@@H](C(=O)O)N2C1=O)C(C)C,outcome,[3],inactive
same,outcome,[2],inactive
CC(N)=O,outcome,[1],inactive
same,outcome,[2],inactive
O=C1O[C@H]([C@H](O)CO)C(O)=C1O,outcome,[1],inactive
same,outcome,[3],inactive
same,outcome,[2],inactive
C#CC(O)C(CC)CCCC (configuration not stated),AC50,[1],76.3 µM (active)
same,outcome,[3],inactive
same,outcome,[2],inactive
O=NO,outcome,[1],inactive
same,outcome,[2],inactive
CCc1cc(C2=C(C(=O)O)N(c3ccccc3C(F)(F)F)S(=O)(=O)c3ccccc32)cc2c1OCO2,outcome,[1],inactive
O=C1OC(c2ccc(O)cc2)(c2ccc(O)cc2)c2ccccc21,outcome,[1],inactive
same,outcome,[3],inactive
same,outcome,[2],inactive
same,outcome,[4],inactive
same,AC50,[5],1.77 µM (active)
same,outcome,[6],inactive
O=C1CCCCC1,outcome,[3],inactive
same,outcome,[2],inactive
CCOCCOCCO,outcome,[3],inactive
same,outcome,[2],inactive
CCCCC(CC)CO (configuration not stated),outcome,[1],inactive
same,outcome,[2],inactive
CN(C)C(=O)NC1(c2ccccc2)CCN(CCC[C@]2(c3ccc(Cl)c(Cl)c3)CCCN(C(=O)c3ccccc3)C2)CC1,outcome,[1],inactive
same,outcome,[2],inactive
same,outcome,[4],inactive
same,outcome,[5],inactive
same,outcome,[7],inactive
same,outcome,[8],inactive
same,outcome,[9],inactive
same,outcome,[10],inactive
CCCCOC(=O)CCCCC(=O)OCCCC,outcome,[1],inactive
same,outcome,[2],inactive
NC1CCCCC1,outcome,[3],inactive
same,outcome,[2],inactive
Cc1occc(=O)c1O,outcome,[1],inactive
same,outcome,[3],inactive
same,outcome,[2],inactive
CC(C)COC(=O)CCCCC(=O)OCC(C)C,outcome,[3],inactive
same,outcome,[2],inactive
CSc1ccc(Oc2ccc(S(N)(=O)=O)cc2CN(C)C)cc1C,AC50,[1],57.5 µM (active) and 19 µM (active)
same,outcome,[3],inactive
same,outcome,[2],inactive
